Assay results reported in PubChem BioAssay.

The compounds below were run against Focal adhesion kinase 1 (Homo sapiens) (UniProt Q05397) (assay: small-molecule microarray binders of FAK, primary screen, biochemical, 635/667 nm fluorescence, BSA, DTT (AID 1130;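 further: composite of spot emission at 667 nm and signal to noise over triplicate slides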)). Conditions: PTK2 binding, 635 nm fluorescence, higher = more signal.
Sequence of Focal adhesion kinase 1 (Homo sapiens) (Q05397 whole entry, looked up): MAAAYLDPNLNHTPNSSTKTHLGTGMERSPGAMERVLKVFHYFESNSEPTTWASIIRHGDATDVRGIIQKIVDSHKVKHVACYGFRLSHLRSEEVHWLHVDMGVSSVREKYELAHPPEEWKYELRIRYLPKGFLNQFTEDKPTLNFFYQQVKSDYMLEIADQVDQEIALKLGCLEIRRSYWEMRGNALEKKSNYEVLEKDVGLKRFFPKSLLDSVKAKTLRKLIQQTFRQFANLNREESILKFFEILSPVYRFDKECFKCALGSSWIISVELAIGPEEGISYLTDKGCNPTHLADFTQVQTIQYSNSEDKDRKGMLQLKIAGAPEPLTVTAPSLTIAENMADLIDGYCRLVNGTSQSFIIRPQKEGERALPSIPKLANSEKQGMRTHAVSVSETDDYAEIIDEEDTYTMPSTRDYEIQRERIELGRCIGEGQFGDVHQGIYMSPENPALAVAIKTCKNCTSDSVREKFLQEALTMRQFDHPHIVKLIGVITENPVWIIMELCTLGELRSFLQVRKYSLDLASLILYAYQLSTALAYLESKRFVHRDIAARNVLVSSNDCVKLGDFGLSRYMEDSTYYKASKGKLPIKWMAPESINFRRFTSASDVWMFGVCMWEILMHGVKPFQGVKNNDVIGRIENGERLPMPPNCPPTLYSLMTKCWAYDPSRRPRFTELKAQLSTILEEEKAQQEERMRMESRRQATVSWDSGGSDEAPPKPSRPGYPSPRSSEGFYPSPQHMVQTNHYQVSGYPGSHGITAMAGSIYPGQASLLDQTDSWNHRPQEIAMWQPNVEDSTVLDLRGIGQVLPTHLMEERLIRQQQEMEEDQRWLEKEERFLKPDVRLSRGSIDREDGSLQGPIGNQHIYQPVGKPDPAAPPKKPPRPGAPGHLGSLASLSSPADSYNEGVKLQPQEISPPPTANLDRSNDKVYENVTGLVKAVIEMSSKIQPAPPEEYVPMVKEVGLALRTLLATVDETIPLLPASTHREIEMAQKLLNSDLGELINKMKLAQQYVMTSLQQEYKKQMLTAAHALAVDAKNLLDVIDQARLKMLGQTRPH

| Structure (SMILES) | composite z-score |
| --- | --- |
| COCCn1c(C(=O)N2CCCC2)cc2c1C[C@H]1CN(C(=O)c3ccccc3)[C@@](Cc3ccccc3)(C(=O)OC)[C@@H]21 | 1.54 |
| CC(C)(C)N1CC=CC23O[C@@H]4/C=C\CCCOC(=O)C4[C@H]2C(=O)N(CCCCCCO)[C@@H]3C1=O (some centres undefined) | -0.639 |
| CCCC[C@@H](O)C1=C(COC)Cn2c(=O)n(-c3ccccc3)c(=O)n2[C@H]1CO | -0.109 |
| COC(=O)[C@@H]1N=C(c2ccc(OCCCO)cc2)O[C@@H]1c1ccccc1CN=[N+]=[N-] | 0.841 |
| CN1C=C(C(=O)OCCS(C)(=O)=O)C(C(=O)OCCS(C)(=O)=O)=CC(CCCO)=CC1c1ccc(CN2CCCC2)cc1 (centres undefined) | 0.666 |
| COCCOC(=O)N1C(=O)[C@@]2(c3ccccc31)[C@H](C(N)=O)[C@H]1C(=O)O[C@H](c3ccccc3)[C@H](c3ccccc3)N1[C@@H]2c1ccc(OCCO)cc1 | 0.451 |
| CC(C)CNC(=O)[C@@H]1c2ccccc2C(=O)N(C(C)C)[C@H]1c1ccc(CO)cc1 | -0.155 |
| CC(C)c1ccc(NN2C(C(O)C(C)C)C=CC3C(=O)N(c4ccccc4)C(=O)C32)cc1 (centres undefined) | 0.811 |
| COCCOC(=O)N1C(=O)[C@@]2(c3cc(C#CCC(C(=O)OC)C(=O)OC)ccc31)[C@H](C(=O)N1CCCCCCC1)[C@H]1C(=O)O[C@H](c3ccccc3)[C@H](c3ccccc3)N1[C@@H]2c1ccccc1OCCO | 0.945 |
| O=C(NCCO)C1=C[C@H](Oc2ccccc2I)[C@@H](O)[C@H](NCc2ccc(F)cc2)C1 | -0.279 |
| COC(=O)Cn1c(C(=O)N(C)C)cc2c1C[C@H]1CN(C(=O)c3ccccc3)[C@@](Cc3ccc(OC)cc3)(C(=O)OC)[C@@H]21 | 0.263 |
| [N-]=[N+]=NCc1ccccc1C[C@]1(C(=O)NCc2ccccc2)N=C(c2ccc(OCCCO)cc2)O[C@H]1c1ccccc1CN=[N+]=[N-] | 0.586 |
| CC(=O)NCCCC[C@@H]1NC(=O)[C@H]2C[C@@H](C(=O)NCCCCCC[N+](C)(C)C)[C@@H](c3ccc(O)cc3)N2C1=O | 0.26 |
| [N-]=[N+]=NCc1ccccc1C[C@]1(C(=O)N2CCCCC2)N=C(c2ccc(OCCCO)cc2)O[C@H]1c1ccccc1 | 0.425 |
| COc1ccc(CCNC(=O)[C@@]2(Sc3ccc(C)cc3)CC(=O)N(C(C)C)[C@@H]2c2ccc(CO)cc2)cc1 | -0.13 |
| COC(=O)C(CC#Cc1ccc2c(c1)[C@]1(C(=O)N2)[C@H](c2ccc(O)cc2)N2[C@H](c3ccccc3)[C@H](c3ccccc3)OC(=O)[C@H]2[C@@H]1C(=O)N1CCc2cc(OC)c(OC)cc2C1)C(=O)OC | -0.0453 |
| COc1ccccc1CN1C(=O)c2ccccc2[C@](Cc2ccccc2I)(C(=O)NCCCN(C)C)[C@@H]1c1ccc(CO)cc1 | 0.904 |
| CN1C(=O)C2C(C1=O)C1C=C(c3ccc(CO)cc3)C2C(c2cccs2)N1C (centres undefined) | 0.0955 |
| NCCCC[C@@H]1NC(=O)[C@H]2C[C@@H](C(=O)NCc3ccc(F)cc3)[C@@H](c3cccc(OCCO)c3)N2C1=O | 0.0858 |
| CC(C)(C)OC(=O)CC[C@]1(C(=O)N2CCOCC2)N=C(c2ccc(OCCCO)cc2)O[C@H]1c1ccccc1CN=[N+]=[N-] | 0.527 |
| CC(C)[C@@H](C(=O)O)n1cc(-c2ccccc2)nn1 | 0.866 |
| NCCCC[C@@H]1NC(=O)[C@H]2C[C@@H](C(=O)NCc3ccc(F)cc3)[C@@H](c3ccc(O)cc3)N2C1=O | -0.145 |
| O=C1OCCC=C[C@H]2OC34C=CCN(c5ccc(Cl)cc5)C(=O)[C@H]3N(CCO)C(=O)[C@@H]4C12 (some centres undefined) | -0.732 |
| O=C1O[C@@H](c2ccccc2)[C@@H](c2ccccc2)N2[C@@H](c3ccc(O)cc3)[C@]3(C(=O)Nc4ccc(C#CC5=CCCCC5)cc43)[C@@H](C(=O)N3CCCCCCC3)[C@H]12 | 0.277 |

Each compound was assayed on Fibrinogen (Alexa647-labelled) (assay: fibrinogen binders on compound microarrays, profiling panel, artefact control for SMM control-protein annotation, biochemical, small-molecule microarray, 635/667 nm fluorescence (AID 1131;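 further: z-score merges 667 nm fluorescence with per-spot signal-to-noise over triplicate slides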)). Conditions: fibrinogen-A647 binding fluorescence, higher = more signal.

| Structure (SMILES) | composite z-score |
| --- | --- |
| CC(C)C(=C=CC[C@@H](O)c1ccc(OCCO)cc1)CCO | 0.114 |
| CC#CCO[Si](C#CCCCCCC)(C(C)C)C(C)C | -1.49 |
| CN(C)CCCC[C@@H]1NC(=O)[C@H]2C[C@@H](C(=O)NCc3ccc(F)cc3)[C@@H](c3ccc(O)cc3)N2C1=O | 0.563 |
| CC(C)N1CC=CC23O[C@@H]4C=CCCOC(=O)C4[C@H]2C(=O)N(CCCCCO)[C@@H]3C1=O (some centres undefined) | 0.834 |
| COCCOC(=O)N1C(=O)[C@@]2(c3ccccc31)[C@H](C(=O)N1CCCCCCC1)[C@H]1C(=O)O[C@H](c3ccccc3)[C@H](c3ccccc3)N1[C@@H]2c1ccc(O)cc1 | 0.842 |
| C#CCN([C@H](/C=C/C1CC1)[C@@H](O)Cc1ccccc1)[C@@H](Cc1ccccc1)C(=O)OC | -0.408 |
| COC(=O)[C@@]1(Cc2ccc(F)cc2)[C@H]2c3cc(C(=O)N(C)C)n(CCn4cc([N+](=O)[O-])nc4C)c3C[C@H]2CN1C(=O)c1ccccc1 | 0.835 |
| CCOC(=O)C[C@H]1[C@H](OC(=O)Cc2ccc3c(c2)OCO3)[C@@H](NC(=O)c2ccccc2)c2cc(OCCCO)ccc2N1C(=O)Cc1ccc(OC)cc1 | 0.792 |
| C[N+](C)(C)CCCC[C@@H]1NC(=O)[C@H]2C[C@@H](C(=O)NCCCCCNC(=O)CS)[C@@H](c3ccc(O)cc3)N2C1=O | 0.9 |
| CN1C(=O)[C@]2(CCS(=O)(=O)c3ccccc3)N=C(c3ccc(OCCCO)cc3)O[C@@H]2c2ccccc21 | 0.495 |
| O=C1O[C@@H](c2ccccc2)[C@@H](c2ccccc2)N2[C@@H](c3ccc(OCCO)cc3)[C@]3(C(=O)Nc4ccc(C#CCCO)cc43)[C@@H](C(=O)Nc3nc4ccccc4s3)[C@H]12 | 0.978 |
| COCCn1c(C(=O)N2CCCC2)cc2c1C[C@H]1CN(C(=O)c3ccccc3)[C@@](Cc3ccccc3)(C(=O)OC)[C@@H]21 | 0.948 |
| CC(C)(C)N1CC=CC23O[C@@H]4/C=C\CCCOC(=O)C4[C@H]2C(=O)N(CCCCCCO)[C@@H]3C1=O (some centres undefined) | -1.01 |
| CCCC[C@@H](O)C1=C(COC)Cn2c(=O)n(-c3ccccc3)c(=O)n2[C@H]1CO | 0.894 |
| COC(=O)[C@@H]1N=C(c2ccc(OCCCO)cc2)O[C@@H]1c1ccccc1CN=[N+]=[N-] | 0.38 |
| CN1C=C(C(=O)OCCS(C)(=O)=O)C(C(=O)OCCS(C)(=O)=O)=CC(CCCO)=CC1c1ccc(CN2CCCC2)cc1 (centres undefined) | 0.894 |
| COCCOC(=O)N1C(=O)[C@@]2(c3ccccc31)[C@H](C(N)=O)[C@H]1C(=O)O[C@H](c3ccccc3)[C@H](c3ccccc3)N1[C@@H]2c1ccc(OCCO)cc1 | 0.927 |
| CC(C)CNC(=O)[C@@H]1c2ccccc2C(=O)N(C(C)C)[C@H]1c1ccc(CO)cc1 | -1.18 |

| Structure (SMILES) | composite z-score |
| --- | --- |
| CC(C)c1ccc(NN2C(C(O)C(C)C)C=CC3C(=O)N(c4ccccc4)C(=O)C32)cc1 (centres undefined) | 1.04 |
| COCCOC(=O)N1C(=O)[C@@]2(c3cc(C#CCC(C(=O)OC)C(=O)OC)ccc31)[C@H](C(=O)N1CCCCCCC1)[C@H]1C(=O)O[C@H](c3ccccc3)[C@H](c3ccccc3)N1[C@@H]2c1ccccc1OCCO | 0.775 |
| O=C(NCCO)C1=C[C@H](Oc2ccccc2I)[C@@H](O)[C@H](NCc2ccc(F)cc2)C1 | -2.27 |
| COC(=O)Cn1c(C(=O)N(C)C)cc2c1C[C@H]1CN(C(=O)c3ccccc3)[C@@](Cc3ccc(OC)cc3)(C(=O)OC)[C@@H]21 | 0.605 |
| [N-]=[N+]=NCc1ccccc1C[C@]1(C(=O)NCc2ccccc2)N=C(c2ccc(OCCCO)cc2)O[C@H]1c1ccccc1CN=[N+]=[N-] | 0.91 |
| CC(=O)NCCCC[C@@H]1NC(=O)[C@H]2C[C@@H](C(=O)NCCCCCC[N+](C)(C)C)[C@@H](c3ccc(O)cc3)N2C1=O | -0.0238 |
| [N-]=[N+]=NCc1ccccc1C[C@]1(C(=O)N2CCCCC2)N=C(c2ccc(OCCCO)cc2)O[C@H]1c1ccccc1 | 0.714 |
| COc1ccc(CCNC(=O)[C@@]2(Sc3ccc(C)cc3)CC(=O)N(C(C)C)[C@@H]2c2ccc(CO)cc2)cc1 | -1.3 |
| COC(=O)C(CC#Cc1ccc2c(c1)[C@]1(C(=O)N2)[C@H](c2ccc(O)cc2)N2[C@H](c3ccccc3)[C@H](c3ccccc3)OC(=O)[C@H]2[C@@H]1C(=O)N1CCc2cc(OC)c(OC)cc2C1)C(=O)OC | 0.742 |
| COc1ccccc1CN1C(=O)c2ccccc2[C@](Cc2ccccc2I)(C(=O)NCCCN(C)C)[C@@H]1c1ccc(CO)cc1 | 0.944 |
| CN1C(=O)C2C(C1=O)C1C=C(c3ccc(CO)cc3)C2C(c2cccs2)N1C (centres undefined) | 0.783 |
| NCCCC[C@@H]1NC(=O)[C@H]2C[C@@H](C(=O)NCc3ccc(F)cc3)[C@@H](c3cccc(OCCO)c3)N2C1=O | 0.763 |
| CC(C)(C)OC(=O)CC[C@]1(C(=O)N2CCOCC2)N=C(c2ccc(OCCCO)cc2)O[C@H]1c1ccccc1CN=[N+]=[N-] | 0.979 |
| CC(C)[C@@H](C(=O)O)n1cc(-c2ccccc2)nn1 | 0.924 |
| NCCCC[C@@H]1NC(=O)[C@H]2C[C@@H](C(=O)NCc3ccc(F)cc3)[C@@H](c3ccc(O)cc3)N2C1=O | 0.165 |
| O=C1OCCC=C[C@H]2OC34C=CCN(c5ccc(Cl)cc5)C(=O)[C@H]3N(CCO)C(=O)[C@@H]4C12 (some centres undefined) | -0.262 |
| O=C1O[C@@H](c2ccccc2)[C@@H](c2ccccc2)N2[C@@H](c3ccc(O)cc3)[C@]3(C(=O)Nc4ccc(C#CC5=CCCCC5)cc43)[C@@H](C(=O)N3CCCCCCC3)[C@H]12 | 0.836 |
